Shown are actives, neighbours in structure and some others; about 18% of the full set was active somewhere.
KAT2A inh = GCN5L2 (KAT2A) acetyltransferase inhibition | AID 504327 | hit rate 0.21% among 390,000 | Potency, µM (series often up to 58.9 µM), for the others: top-dose activity change, negative = inhibition, actives largely listed as inhibitors | Q92830 | GCN5L2 HAT assay, ThioGlo1 CoA-SH fluorescence
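Preincubate 20nM GCN5L2 with compound 15 min, RT → add 50uM ThioGlo1 + 75uM H3(1-25) + 70uM acetyl-CoA → read fluorescence 0 and 20 min. Primary qHTS; fluorescent artifacts likely.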
TDP1 inh = blocks human tyrosyl-DNA phosphodiesterase 1; Q9NUW8; recombinant TDP1, AlphaScreen DNA substrate cleavage; Potency, µM (series often up to 130 µM), for the others: top-dose activity change, negative = inhibition, most hits filed as inhibitors; hit rate 0.28% among 350,000; also: nearly all actives have a fitted effect of over 40% in size
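Compounds were preincubated with Tdp1 (1 nM final) for 15 min at room temperature before substrate (15 nM final) started a 5 min reaction; beads (10 ug/ml final) were then added for 10 min before AlphaScreen detection.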
PLK1 PBD inh = blocks phosphopeptide binding to human PLK1 polo-box domain; P53350; Plk1 PBD binding of FITC phosphopeptide, fluorescence polarization; Potency, µM, inactives show max response, negative = inhibition, actives largely listed as inhibitors; hit rate 2.8% among 360,000; AID 720504; also: series mostly up to about 57 µM; nearly all actives have a fitted effect of over 65% in size
TDP1 cell noCPT = qHTS for Inhibitors of human tyrosyl-DNA phosphodiesterase 1 (TDP1): qHTS in cells in absence of CPT | DT40 Tdp1-/- hTDP1 cells, no CPT, ATP luminescence, 48 h | Potency, µM (doses to about 46.2 µM), inactives show at the top dose activity change, negative = growth inhibition, actives largely listed as inhibitors | hit rate 15% among 420,000 | AID 686978, 2013; also: nearly all actives have a fitted effect of over 55% in size
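Seeded 400 DT40-hTDP1 cells/well (vehicle DMSO, no 20 nM CPT); pinned compounds; ≥48 hr at 37 °C; CellTiter-Glo luminescence as viability measure.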
VDR inh = vitamin D3 receptor (human) inhibition; Potency, µM, without a hit: max response, negative = inhibition, usual class: inhibitors; P11473; hit rate 0.93% among 400,000; AID 504847; VDR-SRC2-3 peptide fluorescence polarization, 2 h
Target sequence (P11473 whole entry, looked up): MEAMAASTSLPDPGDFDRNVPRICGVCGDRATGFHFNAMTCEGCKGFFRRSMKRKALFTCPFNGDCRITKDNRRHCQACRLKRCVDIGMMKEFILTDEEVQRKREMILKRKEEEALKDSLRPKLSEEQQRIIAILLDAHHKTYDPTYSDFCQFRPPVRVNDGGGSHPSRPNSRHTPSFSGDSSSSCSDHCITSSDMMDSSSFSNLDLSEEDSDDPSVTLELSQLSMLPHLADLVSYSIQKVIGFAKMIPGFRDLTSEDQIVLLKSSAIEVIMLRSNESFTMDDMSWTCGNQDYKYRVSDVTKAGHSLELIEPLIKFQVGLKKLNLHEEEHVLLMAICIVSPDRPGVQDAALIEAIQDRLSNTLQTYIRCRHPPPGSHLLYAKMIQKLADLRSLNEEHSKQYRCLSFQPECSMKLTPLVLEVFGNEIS
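Fluorescence polarization assay of small-molecule disruption of VDR binding to coregulator peptide SRC2-3. Compounds and controls pin-transferred, then read after 2 h incubation at ambient room temperature.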
DT40 TDP1 CPT = growth inhibition of DT40 Tdp1-/-;hTDP1 cells with camptothecin (screen for TDP1 inhibitors); chicken DT40 Tdp1-/-;hTDP1 cells + 20 nM CPT, ATP luminescence, 48 h; Potency, µM (doses to about 46.2 µM), for the others: at the highest dose activity change, negative = growth inhibition, most hits filed as inhibitors; hit rate 12% among 420,000; AID 686979; also: nearly all actives have a fitted effect of over 55% in size
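Chicken DT40 Tdp1-/- cells complemented with human TDP1, 400 cells/well, exposed to compounds plus 20 nM camptothecin for at least 48 h at 37 C; viability read as ATP content by CellTiter-Glo luminescence.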
* marks the source's active call; other numbers are inactive results; ? = inconclusive; nt = not tested or not shown; [ ] = remark or other dose. Calls follow the shape of the dose curve; as a rule, active = well fitted curve in the direction sought with a large enough effect; inconclusive = small, poorly fitted or top-dose-only effect, or another doubt; inactive = no such curve, though single readings can be large; an effect the other way counts as inactive or inconclusive. % is scaled to controls: 0 for no effect and ±100 for the full control effect; potency is read from the fitted curve at half-maximal effect.

SMILES	KAT2A inh	TDP1 inh	PLK1 PBD inh	TDP1 cell noCPT	VDR inh	DT40 TDP1 CPT
O=[N+]([O-])c1ccc(-c2nc(-c3cccs3)c(-c3cccs3)[nH]2)cc1	-3.9%	10.7%	16.4%	11.6µM*	-10.8%	11.6µM*
CCOC(=O)N1C/C(=C\c2ccccc2)C(=O)/C(=C/c2ccccc2)C1	-1.8%	8.6%	-21.0%	3.66µM*	?	4.61µM*
CC(=O)NC(c1ccc([N+](=O)[O-])cc1)c1c(O)ccc2ccccc12 (stereo unspecified)	-4.8%	5.9%	-11.9%	?	-12.6%	-28.6%
O=C(CSC1=NNC(c2ccccn2)S1)Nc1ccccc1 (stereo unspecified)	9.1%	nt	-10.0%	1.84µM*	-11.5%	2.06µM*
Cc1c(CNCCCc2ccccc2)c(C(=O)O)c(C)n1Cc1ccc(Cl)cc1	-11.1%	2.5%	nt	20.6µM*	12.7%	?
COc1ccccc1CCn1c(=O)c(-c2cccc(Cl)c2)nc2cncnc21	-16.2%	nt	nt	?	-16.7%	?
CCOc1ccccc1Nc1sc(C(=O)c2ccc(Cl)cc2)c(N)c1C#N	-8.8%	-1.5%	nt	?	9.7%	?
Cc1ccc(OC(C)C(=O)Nc2cccc(S(=O)(=O)N3CCCCCC3)c2)cc1 (stereo unspecified)	nt	nt	4.7%	?	nt	?
O=C(Cc1ccc(F)cc1)OCC(=O)c1cc2ccccc2o1	-4.6%	-4.2%	-10.6%	-15.4%	-2.9%	-10.0%
CN(Cc1ccccc1)C(=O)COC(=O)c1cc(NS(=O)(=O)c2cccs2)ccc1O	-0.5%	-2.7%	-5.6%	?	6.4%	?
CCOC(=O)N1CCN(Cc2nc3cc(NC(=O)c4ccccc4OC)ccc3n2C(C)C)CC1	-5.5%	5.7%	nt	2.31µM*	9.1%	3.66µM*
O=C1c2ccccc2C(=O)N1c1ccccc1O	nt	1.1%	nt	nt	nt	nt
COc1ccc(Nc2ncnc3onc(C)c23)cc1Cl	-6.7%	2.1%	nt	?	-1.6%	-6.2%
O=C(CC12CC3CC(CC(C3)C1)C2)NC(=S)Nc1ccc(CN2CCOCC2)cc1	-3.0%	2.7%	-1.1%	?	-6.4%	?
COc1cccc(CNS(=O)(=O)c2ccc3c(c2)CC(C)N3C(=O)C2CC2)c1 (stereo unspecified)	-1.7%	-0.3%	-8.6%	10.3µM*	-8.6%	20.6µM*
CCOc1ccccc1Nc1sc(C(=O)c2ccc(Cl)cc2)c(N)c1C(=O)NCCc1ccccc1	-2.9%	7.4%	nt	20.6µM*	7.7%	4.61µM*
COc1ccc(CC(=O)n2[nH]c(=O)c3ccccc3c2=O)cc1OC	-3.8%	5.7%	-2.6%	-16.9%	4.7%	0.4%
CCN1CCN(CCCNC(=O)c2cc3c(=O)n(C)c4ccccc4c3s2)CC1	-9.5%	2.3%	nt	10.3µM*	8.0%	?
OCC1OC2C(NC(=S)N2c2ccccc2)C(O)C1O (stereo unspecified)	nt	nt	-0.8%	6.3%	-19.5%	4.5%
COCCn1c(C)cc(C(=O)CSc2nc3ccccc3o2)c1C	-2.2%	0.0%	-8.9%	?	2.2%	25.9µM*
Cc1ccc(C(=O)Nc2nc(=O)n(C)s2)cc1	0.5%	0.0%	3.0%	-12.3%	-11.4%	-3.0%
COc1ccc(NC(=O)CN(C)C(=O)c2cc(-c3cccs3)nn2-c2ccccc2)cc1	-1.6%	0.1%	-5.1%	14.6µM*	-28.2%	?
CC(NS(=O)(=O)c1cc2c3c(c1)CCN3C(=O)CC2)c1ccccc1 (stereo unspecified)	nt	nt	-3.1%	1.3%	nt	-6.5%
CC(C)(C)c1ccc(CC(=O)N2CCC2(C)C(=O)Nc2ccc3[nH]ncc3c2)cc1 (stereo unspecified)	nt	nt	0.9%	9.2µM*	nt	14.6µM*
CC1CCCCC1NC(=O)C1CCN(c2c3c(nc4ncnn24)CCC3)CC1 (stereo unspecified)	-0.5%	-0.8%	-2.2%	11.6µM*	-5.7%	-28.7%
SMILES	KAT2A inh	TDP1 inh	PLK1 PBD inh	TDP1 cell noCPT	VDR inh	DT40 TDP1 CPT
Cc1ccc(N2C(=O)c3ccc(C(=O)O)cc3C2=O)cc1C	3.0%	7.9%	-2.9%	3.0%	8.2%	0.7%
Cc1cc(C)c(S(=O)(=O)Nc2ccc3c(c2)CCC3)c(C)c1	-0.3%	-2.8%	-2.2%	18.4µM*	11.7%	?
CCCc1c(C(=O)N/N=C/c2sccc2C)nnn1-c1nonc1N	0.8%	-0.1%	-17.2%	9.7%	1.4%	8.4%
CCOc1ccc(NC(=O)CCCn2c(C)c3cnn(-c4ccccc4)c(=O)c3c2C)cc1	-4.5%	5.1%	nt	?	14.1%	?
C[C@]12C=CC(=O)N[C@@H]1CC[C@@H]1C2CC[C@]2(C)C(C(=O)Nc3cc(C(F)(F)F)ccc3C(F)(F)F)CC[C@@H]12 (stereo partly specified)	12.1%	-2.1%	nt	nt	12.1%	nt
CCS(=O)(=O)N1CCC(c2nc(-c3ccc(C)cc3)no2)CC1	-2.0%	1.0%	-3.5%	14.6µM*	-3.2%	29.1µM*
CN1CCN(C(=O)CCCN2C(=O)/C(=C/c3ccc(Cl)cc3)SC2=S)CC1	-5.9%	6.0%	-0.5%	11.6µM*	-7.2%	14.6µM*
S=C(c1ccc(-c2cc(Cl)ccc2Cl)o1)N1CCCCC1	-9.8%	-3.4%	-0.7%	?	-16.9%	?
COc1ccc(-c2coc3c(C(=O)NCc4ccc(C(F)(F)F)cc4)cccc23)c(C)c1	nt	nt	-2.1%	-94.1%	nt	?
O=C(CCN1CCC2CCC(C2)C1)c1ccccc1 (stereo unspecified)	nt	nt	13.4µM*	2.59µM*	70.8µM*	2.59µM*
CC(C)(C)[C@@H]1CCC(=O)N(CC[C@H](N=[N+]=[N-])c2ccccc2)CC1	-2.7%	nt	1.8%	18.4µM*	-19.0%	?
Cn1c2ccccc2c2cnn(CC(=O)Nc3ccc(Cl)cc3)c(=O)c21	-5.4%	nt	-5.2%	12.8%	5.6%	-2.3%
Cc1ccc(C(=O)N2CCNC(=O)C2CC(=O)Nc2ccccc2)cc1 (stereo unspecified)	-2.5%	2.3%	-8.2%	14.7%	-11.8%	-5.6%

High-throughput results as filed in PubChem.
